In PubChem BioAssay (Tox21):
“And” between values parts separate entries of the source, which are not always exact repeats. Equal values may be shown once. Inconclusive results are not listed. A call without a number means that no potency is given here. More than one record can exist for a structure, and the calls need not agree. The source made the active and inactive calls. Calls come from the whole dose curve; as a rule, active = well fitted cell-killing curve with a large enough effect in the repeat runs; inconclusive = weak or mixed curves, or effect the other way; inactive = no such curve, though single readings can be large or run the other way.

Assay: qHTS assay to identify small molecule antagonists of the thyroid receptor (TR) signaling pathway - cell viability counter screen (AID 743064); note: nearly all actives have a fitted effect of over 50% in size
Settings: GH3.TRE-Luc viability, CellTiter-Fluor, 24 h; series mostly up to 70.3 µM
Description: National Center for Advancing Translational Sciences [NCATS]
NIH Chemical Genomics Center [NCGC]
U.S. Environmental Protection Agency [EPA]
National Institutes of Environmental Health Sciences [NIEHS]
National Toxicology Program [NTP]
U.S. Food and Drug Administration [FDA]
Thyroid receptor (TR), a nuclear hormone receptor, plays an important role in development, proliferation, differentiation, metabolism, brain function, and cardiovascular system. […] To profile the Tox21 10K compound library in TR signaling, a cell-based GH3-TRE-Luc assay (GH3.TRE-Luc cell line, developed by the laboratory of Dr. Albertinka J. Murk, Wageningen University) was used to measure the inhibition of TR. GH3 (rat pituitary tumor) cells stably expressing a TR activity sensor consisting of two TR response elements and a luciferase reporter gene. The cytotoxicity of the Tox21 compound library against the GH3.TRE-Luc cell line was tested in parallel by measuring the cell viability using CellTiter-Fluor assay (Promega, Madison, WI) in the same wells.
Tox21 Assay Protocol Summary:
GH3.TRE-Luc cells were dispensed at 1500 cells/4 uL/well into 1536-well white solid bottom plates using a Multidrop Combi dispenser (Thermo Fisher Scientific Inc., Waltham, MA). After the assay plates were incubated at 37 C for 4 hours, 23 nL of library compound or DMSO controls was transferred to the assay plates by a pintool station (Kalypsys, San Diego, CA), followed by addition of 1 ul of T3 (1 nM, final concentration in the wells) to stimulate TR transactivation. The assay plates were incubated at 37 C for 23.5 h, and then 1 uL of CellTiter-Fluor reagent (Promega, Madision, WI) of measuring cytotoxicity was added to each well using a Bioraptr Flying Reagent Dispenser (FRD) workstation (Beckman Coulter, Indianapolis, IN, USA). The plates were incubated at 37C and 5% CO2 for additional 30 min, and fluorescence intensity was measured by a ViewLux plate reader (PerkinElmer, Shelton, CT).
Potency is the fitted concentration of half-maximal effect.

Row | Structure (SMILES) | Potency
1 | CC(C)(C)CC(C)(C)c1ccc(O)c(-n2nc3ccccc3n2)c1 | 26.6 µM (active) and 30.6 µM (active)
2 | N[C@@H](Cc1c[nH]c2ccc(O)cc12)C(=O)O | inactive
3 | NC(=O)OCC(COC(N)=O)c1ccccc1 | inactive
4 | Oc1cccc(O)c1 | inactive
5 | CCCCCCCCCCCCCC(=O)OC(C)C | inactive
6 | Cc1c(N(C)CS(=O)(=O)O)c(=O)n(-c2ccccc2)n1C | inactive
7 | CCc1cc(C(N)=S)ccn1 | inactive
8 | N[C@@H](Cc1c[nH]c2ccccc12)C(=O)O | inactive
9 | OCCCc1ccccc1 | inactive
10 | CN(C)Cc1cc(CN(C)C)c(O)c(CN(C)C)c1 | inactive
11 | COc1ccccc1NC(=O)CC(C)=O | inactive
12 | COC(=O)c1ccc(C=O)cc1 | inactive
13 | Cc1cnc(NC(=O)C2=C(O)c3ccccc3S(=O)(=O)N2C)s1 | inactive
14 | CCOC(=O)C(C)(C)Oc1ccc(Cl)cc1 | inactive
15 | C=CC(=O)NC(C)(C)CS(=O)(=O)O | inactive
16 | Nc1cccc(N)c1 | inactive
17 | CCCCCCCCOc1ccc(C(=O)c2ccccc2)c(O)c1 | inactive
18 | NC(=O)NO | inactive
19 | CO[C@H]1C=CO[C@@]2(C)Oc3c(C)c(O)c4c(O)c(c(/C=N/N5CCN(C)CC5)c(O)c4c3C2=O)NC(=O)/C(C)=C\C=C[C@H](C)[C@H](O)[C@@H](C)[C@@H](O)[C@@H](C)[C@H](OC(C)=O)[C@@H]1C | 26.6 µM (active) and 34.8 µM (active)
20 | Cc1ccc(O)c(-n2nc3ccccc3n2)c1 | inactive

Row | Structure (SMILES) | Potency
21 | CC(C)Cc1ccc(C(C)C(=O)O)cc1 (stereo not given) | inactive
22 | COCCOCCOC | inactive
23 | COC(=O)c1ccc(O)cc1 | inactive
24 | CC1=C(/C=C/C(C)=C/C=C/C(C)=C/C(=O)O)C(C)(C)CCC1 | inactive
25 | Cn1cnc2c1c(=O)[nH]c(=O)n2C | inactive
26 | Cc1cccc2ccccc12 | inactive
27 | CC(=O)Oc1ccccc1C(=O)O | inactive
28 | CN/C(=C\[N+](=O)[O-])NCCSCc1ccc(CN(C)C)o1 | inactive
29 | CC1(C)O[C@@H]2[C@@H](CO[C@@]3(COS(N)(=O)=O)OC(C)(C)O[C@@H]23)O1 | inactive
30 | O=c1cc[nH]c(=O)[nH]1 | inactive
31 | C[C@]12C=CC(=O)C=C1CC[C@@H]1[C@@H]2C(=O)C[C@@]2(C)[C@H]1CC[C@]2(O)C(=O)CO | inactive
32 | C=C(C)C(N)=O | inactive
33 | C[C@]12CC[C@@H]3c4ccc(O)cc4CC[C@H]3[C@@H]1CCC2=O | inactive
34 | NC(N)=NC(N)=NCCc1ccccc1 | inactive
35 | CC(C)=CCC/C(C)=C/CO | inactive
36 | CCCCOCCOCCSC#N | inactive
37 | Nc1ccc(N=Nc2ccccc2)c(N)n1 | 21.1 µM (active) and 34.6 µM (active)
38 | CCCCC/C(C=O)=C\c1ccccc1 | inactive and 61.2 µM (active)
39 | COCC(C)N (stereo not given) | inactive
40 | COc1cc(C=O)ccc1O | inactive
